Data taken from PubChem BioAssay (NCATS).
Results filed as inconclusive are left out. The source made the active and inactive calls. The call rests on the fitted dose curve; in most records, active means well fitted curve in the direction sought with a large enough effect; inconclusive means small, poorly fitted or top-dose-only effect, or another doubt; inactive means no such curve, though single readings can be large or run the other way.

Experiment: qHTS for Inhibitors of the vitamin D receptor (VDR): Hit Validation using a Texas Red Assay (AID 602201)
Details: VDR coregulator binding, Texas Red fluorescence polarization; series mostly up to 57.1 µM; activity, negative = inhibition: at the top concentration
From the text: The vitamin D receptor (VDR) is a ligand-activated transcription factor and is partially responsible for the regulation of the endocrine system. This includes the transcriptional regulation of genes involved in the production of the parathyroid hormone (PTH) and the regulation of the blood calcium level. High levels of PHT can cause hypercalcemia in the case of primary and tertiary hyperparathyroidism. The VDR-mediated gene regulation, activated by its ligand 1,25-dihydroxyvitamin D3 (1,25-(OH)2D3), is governed by the recruitment of coactivators. Our hypothesis is that small molecules, with the ability to inhibit the interaction between VDR and certain coactivators, are able to selectively modulate VDR-mediated transcription. Our long term objective is the application these VDR-coactivator inhibitors to study the role of VDR-coactivator binding for specific VDR regulated genes. Ultimately, these molecules can be developed into new treatments for hypercalcemic hyperparathyroidism. No small molecule or non-peptide inhibitors are known for the VDR-coactivator interaction.
In a collaboration between the University of Wisconsin, Milwaukee and the NIH Chemical Genomics Center (NCGC) a HTS-compatible enzymatic assay was developed. The assay uses fluorescence polarization as its read-out to measure the inhibition between VDR and coregulator peptide SRC2-3 exerted by small molecules. This assay was used to screen the NIH Molecular Libraries Small Molecule Repository (MLSMR). The HTS assay detects polarization at 665 nm emitted by the Alexa Fluor 647 dye. This validation assay detects polarization of the emission from Texas-Red at 615 nm.
NIH Chemical Genomics Center [NCGC]
NIH Molecular Libraries Probe Centers Network [MLPCN]
Assay Submitter (PI): Alexander Arnold, University of Wilwaukee
Four microliter of either 1.5 uM VDR-LBD, […], and 7 nM Texas Red (all final concentrations) in columns 1, 2, and 5 to 48 or 7 nM Texas Red in columns 3 and 4 are dispensed into black medium-binding solid bottom Greiner plates. Both solutions are kept at 4 deg C and protected from light and dispensed using a Kalypsys dispenser. Then 23nl of compounds and controls are added with Kalypsys pintool. The control is 26.5 mM CBT358 (final concentration of 151 uM) and the compounds' final range in concentration is 457 nM - 114 uM. Plate is centrifuged at 1000 RPM for 15 seconds to remove any residual bubbles. The plate is then incubate at ambient room temperature for 2 hours. It is then read on the Envision for a fluorescent polarization read-out (Ex 595 nm/Em 615 nm)
On the % scale 0 is the no-effect control and ±100 the full control effect; potency means the concentration at half of the fitted maximal effect.

SMILES	Potency	activity, negative = inhibition
CN1CCC(O)(c2cccs2)C(C(=O)c2cccs2)C1 (stereo not drawn)	28.2 µM (active)	
Cc1ccccc1N1C(=O)NC(=O)/C(=C\c2cnn(-c3ccccc3)c2)C1=O		-12.5% (inactive)
O=C1NC(=O)C(=Cc2ccc(-c3ccc(S(=O)(=O)N4CCOCC4)cc3)o2)C(=O)N1		-19.4% (inactive)
COc1cccc(C2CC3C(=O)C=CC2N3Cc2ccccc2)c1 (stereo not drawn)	28.2 µM (active)	
CN1C2CCC1/C(=C/c1ccccn1)C(=O)/C2=C\c1ccccn1		-13.1% (inactive)
CN1C(=O)NC(=O)/C(=C\C=C\c2ccccc2[N+](=O)[O-])C1=O		-10.9% (inactive)
O=C1NC(=O)C(=Cc2ccc(-c3cc(Cl)ccc3[N+](=O)[O-])o2)C(=O)N1		5.28% (inactive)
Cc1nn(Cc2ccccc2)c(C)c1C=C1C(=O)NC(=S)NC1=O		-17.6% (inactive)
O=C(O)CCC(=O)NCCC1=c2ccccc2=N/C1=C\c1c(O)n(Cc2ccc(F)cc2)c(=S)[nH]c1=O		-3.97% (inactive)
O=C1NC(=O)N(c2ccccc2)C(=O)/C1=C/c1ccc([N+](=O)[O-])s1		-18.8% (inactive)
COC(=O)COc1ccc(/C=C2\C(=O)NC(=S)N(c3ccc(C)cc3)C2=O)cc1OC		-4.72% (inactive)
Cc1ccc(N2C(=O)NC(=O)/C(=C\c3cnc(-c4ccccc4)nc3)C2=O)cc1		-9.62% (inactive)
COc1cc(/C=C/[N+](=O)[O-])ccc1O		-14.9% (inactive)
O=C(O)CCn1cc(C=C2C(=O)NC(=S)NC2=O)c(-c2cccc(Cl)c2)n1		-4.91% (inactive)
CC(C)n1c(O)c(C2c3cc(Cl)ccc3Oc3[nH]c(=O)n(C(C)C)c(=O)c32)c(=O)[nH]c1=O (stereo not drawn)		-8.67% (inactive)
O=c1oc2ccccc2c(O)c1[C@H]1c2ccc(O)cc2Oc2c1c(=O)oc1ccccc21		33.6% (inactive)
CCOC(=O)c1c(NS(=O)(=O)c2ccccc2)n(CCCOC)c2nc3ccccc3nc12	3.55 µM (active)	
O=C(O)CCn1cc(C=C2C(=O)NC(=S)NC2=O)c(-c2cccc(Br)c2)n1		-5.32% (inactive)
